Measured values as given in PubChem BioAssay AID1861 (The Scripps Research Institute Molecular Screening Center, 2009).
The whole screen tested about 290,000 compounds, of which about 3,100 (1.1%) were called active. The entries come from a sample that favours actives as a whole. Unmarked numbers belong to inactive results. No stated cut-off is given here; in the data, active means inhibition above about 16% (passing the limit was not always enough); inactive means the rest.

Target: Neuropeptides B/W receptor type 1 (Homo sapiens) (UniProt P48145)
Assay: GPR7 receptor antagonists, primary screen, cell-based, fluorescence, single concentration (AID 1861);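 further: cells stimulated with the agonist NPW; 0% = agonist with vehicle and 100% = vehicle without agonist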
Conditions: GPR7-expressing cells, fluorescence antagonist assay; at 4.4 µM; stronger effect = higher value

Chain of Neuropeptides B/W receptor type 1 (Homo sapiens) (P48145 whole entry, looked up): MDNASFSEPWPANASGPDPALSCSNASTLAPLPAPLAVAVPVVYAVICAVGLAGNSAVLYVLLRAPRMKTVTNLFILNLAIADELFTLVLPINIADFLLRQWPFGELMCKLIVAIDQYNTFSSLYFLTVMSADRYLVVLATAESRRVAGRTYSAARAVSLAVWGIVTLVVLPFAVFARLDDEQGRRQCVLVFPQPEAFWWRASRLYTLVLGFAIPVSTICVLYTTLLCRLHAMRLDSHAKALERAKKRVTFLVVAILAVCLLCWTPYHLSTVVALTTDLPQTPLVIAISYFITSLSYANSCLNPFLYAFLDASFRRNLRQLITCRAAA

Row | Compound | inhibition
1 | CCOc1ccc(OCc2ccc(C(=O)Nc3cccc(C)n3)o2)cc1 | -9.15%
2 | COc1ccc(C(CNCC(=O)Nc2ccccc2F)N(C)C)cc1 (configuration not stated) | 0.06%
3 | O=C(Nc1c2c(nn1-c1ccccc1)CS(=O)(=O)C2)C1CCCC1 | 4.15%
4 | CCCCSCCCNC(=O)C1CCC(CNS(=O)(=O)c2ccc(NC(C)=O)cc2)CC1 (configuration not stated) | 3.79%
5 | CCOc1ccc(NC(=O)C2CCN(C(=O)N3CCOc4ccccc43)CC2)cc1 | 5.19%
6 | COc1ccc(C)cc1NC(=O)NCc1ccccn1 | -18.5%
7 | CCC(Cc1ccccc1)NC(=O)C1CCCCC1 (configuration not stated) | -7.32%
8 | COCCNC(=O)c1ccc2c(c1)ncn2-c1ccc(C)c(Cl)c1 | 0.48%
9 | Cc1ccc2[nH]cc(CCNC(=O)c3ccc([N+](=O)[O-])cc3)c2c1 | 25% (active)
10 | CC1CN(C(=O)CCC(=O)NC2CCN(Cc3ccccc3)CC2)c2ccccc2O1 (configuration not stated) | -0.83%
11 | COc1ccccc1C(=O)COC(=O)CNS(=O)(=O)c1ccc(NC(C)=O)cc1 | 11.2%
12 | Cc1ccc(Cl)c(NC(=O)CN2CCN(C=O)CC2)c1 | 2.68%
13 | O=C(NCc1cccc(CNC(=O)Nc2cccc(O)c2)c1)Nc1cccc(O)c1 | -9.18%
14 | CC(=O)OC(C(=O)NC1CCCCC1)c1ccccc1 (configuration not stated) | -8.98%
15 | c1ccc2c(c1)CSc1sccc1C2=C1CCNCC1 | 24.5% (active)
16 | CCN(CC)CCN(C(=O)c1ccc(S(=O)(=O)N2CCOCC2)cc1)c1nc2cc3c(cc2s1)OCCO3 | -11.1%
17 | COC(=O)Cc1ccc(NC(=S)NCc2ccc(Cl)cc2)cc1 | -7.45%
18 | c1ccc(C2CNCc3c2ccc2ccccc32)cc1 (configuration not stated) | 38.9% (active)
19 | O=C(NCc1ccc2c(c1)OCO2)C(=O)NCC1OCCN1S(=O)(=O)c1ccc(F)cc1 (configuration not stated) | -11.7%
20 | COc1cccc(N(CC(=O)Nc2cccc(N(C)S(C)(=O)=O)c2)S(C)(=O)=O)c1 | -7.36%
21 | CCOCCCn1c(SCC(=O)Nc2cc(OC)ccc2OC)nc2ccccc2c1=O | -10.2%
22 | Cc1ccccc1NC(=S)NC(=O)Cc1ccc(Cl)cc1 | 56.5% (active)
